Potency and affinity values are given separately. Active and inactive are the calls of the source.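 The calls were made as follows: active = every replicate test called active, each showing a drop in signal with a fitted potency within twice the top tested dose; inconclusive = tests disagree, or fits are weak, flat midrange or poor; inactive = every test flat, rising or fitted past the limit.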

26 molecules from PubChem BioAssay AID1117290 (Broad Institute, 2014) can be followed below.

The assay can be described thus: A549 cell cytotoxicity, dose response, cytotoxicity control, CellTiter-Glo luminescence, dry powder, set 18 (AID 1117290). The conditions noted are these: A549 viability, CellTiter-Glo ATP luminescence, 72 h; series mostly up to 26 µM.
On to `O=[N+]([O-])c1cccc(S(=O)(=O)Nc2cc(C(F)(F)F)ccc2N2CCCCC2)c1`, for which the call was inactive.

`COc1ccc(C(=O)Nc2cc(C)ccc2N2CCCCC2)cc1S(=O)(=O)O`: the call was inactive.

For `Cc1ccc(NC(=O)NC2(C(=O)N3CCNCC3)CCCCC2)cc1`, the molecule was called inactive.

Take `COc1ccc(C(=O)Nc2ccccc2N2CCCCC2)cc1S(=O)(=O)O`: the molecule was called inactive.

Consider `CC(=O)N1CCN(C(=O)C2(NC(=O)Nc3ccccc3)CCCC2)CC1`, for which the molecule was called inactive.

Turning to `CC(=O)N1CCN(C(=O)C2CCCN2C(=O)Nc2ccc(C)cc2)CC1` (stereo unspecified), the outcome was inactive.

For `CC(=O)N1CCN(C(=O)C2(NC(=O)Nc3ccc(C(C)C)cc3)CCCC2)CC1`, the molecule was called inactive.

`NC(=NCCc1c[nH]c2ccccc12)NS(=O)(=O)c1cc(F)ccc1F`: the molecule was classed as inactive.

`COc1ccc(C(=O)O)cc1S(=O)(=O)Nc1cc(C(F)(F)F)ccc1N1CCOCC1`: the result was inactive.

As to `COc1ccc(C(=O)O)cc1S(=O)(=O)N1CCN(c2ccc(C(F)(F)F)cc2N)CC1`, the outcome was inactive.

Regarding `Cc1ccc(NC(=O)NC2(C(=O)N3CCOCC3)CCCCC2)cc1`, the molecule was called inactive.

Take `COc1ccc(C(=O)O)cc1S(=O)(=O)Nc1ccc(N2CCCCC2)cc1C(F)(F)F`: the molecule was called inactive.

`O=S(=O)(Nc1cc(C(F)(F)F)ccc1N1CCCCC1)c1ccc(Br)cc1`: the molecule was called inactive.

Turning to `COc1ccc(C2=NN(c3ccc(C(=O)O)cc3)C(c3ccc(OC)c(OC)c3)C2)cc1` (stereo unspecified), the result was inactive.

Take `Cn1cnc(S(=O)(=O)Nc2cc(C(F)(F)F)ccc2N2CCCCC2)c1`: the outcome was inactive.

For the molecule `COc1ccc(C(=O)O)cc1S(=O)(=O)Nc1cc(C(F)(F)F)ccc1N1CCCCC1`, the molecule was classed as inactive.

Take `CC(=O)N1CCN(C(=O)C2(NC(=O)Nc3ccccc3C(F)(F)F)CCCCC2)CC1`: the molecule was called inactive.

As to `CC(=O)N1CCN(C(=O)C2(NC(=O)Nc3ccc(F)cc3)CCCC2)CC1`, the molecule was called inactive.

Take `O=S(=O)(Nc1cc(C(F)(F)F)ccc1N1CCCCC1)c1ccc(Cl)cc1`: the result was inactive.

For `O=S(=O)(Nc1cc(C(F)(F)F)ccc1N1CCCCC1)c1ccc(-c2ccccc2)cc1`, the molecule was classed as inactive.

For the molecule `CC(=O)N1CCN(C(=O)C2(NC(=O)Nc3cccc(C(F)(F)F)c3)CCCCC2)CC1`, the call was inactive.

Regarding `COc1ccc(C(=O)O)cc1S(=O)(=O)Nc1cc(C(F)(F)F)ccc1N1CCN(C(C)=O)CC1`, the call was inactive.

Turning to `COc1cccc(NC(=O)NC2(C(=O)N3CCN(C(C)=O)CC3)CCCCC2)c1`, the molecule was classed as inactive.

With `COc1ccc(C(=O)O)cc1S(=O)(=O)Nc1cccc(N2CCCCC2)c1C(F)(F)F`, the molecule was called inactive.

`CC(=O)N1CCN(C(=O)C2(NC(=O)NC(C)(C)C)CCCCC2)CC1`: the molecule was classed as inactive.

As for `COc1ccc(C(=O)Nc2cc(C(F)(F)F)ccc2N2CCCC2)cc1S(=O)(=O)O`, the outcome was inactive.
